# Screens from PubChem BioAssay.
# In the library only some 3% were active in any assay of this set; here they are far more common.
# PAFAH2 inh = PAFAH2 (human) inhibition; Q99487; recombinant PAFAH2, FP-rhodamine activity probe, fluorescence polarization; inhibition, % at 3.39 µM; 0.99% of 340,000 active; AID 492956;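 active means inhibition above the mean over all tested compounds plus 3 SD, cut at about 30% in these data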;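 further: inhibitors block probe labeling of enzyme so polarization drops; 0% = enzyme with DMSO and 100% = wells lacking PAFAH2 protein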
# PP5 inh = PP5 (human) phosphatase inhibition; 0.18% of 320,000 active; purified PP5c, OMFP substrate fluorescence; P53041; inhibition, % at 6.7 µM;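 active means inhibition above the campaign's mean inhibition across all tested compounds plus 3 SD, cut at about 9.5% in these data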;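 further: 0% = DMSO only and 100% = 100 µM cantharidin control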
# PAFAH1B3 FP inh = PAFAH1B3 (human) inhibition. AID 492972. Q15102. 0.28% of 340,000 active. recombinant PAFAH1B3, FP-rhodamine probe, fluorescence polarization. inhibition, % at 3.39 µM;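 active means inhibition above the screen-wide average of all tested compounds plus 3 SD, cut at about 25% in these data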;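 further: 0% = enzyme with DMSO only and 100% = wells lacking PAFAH1B3 protein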
# Target sequence (Q15102 whole entry, looked up): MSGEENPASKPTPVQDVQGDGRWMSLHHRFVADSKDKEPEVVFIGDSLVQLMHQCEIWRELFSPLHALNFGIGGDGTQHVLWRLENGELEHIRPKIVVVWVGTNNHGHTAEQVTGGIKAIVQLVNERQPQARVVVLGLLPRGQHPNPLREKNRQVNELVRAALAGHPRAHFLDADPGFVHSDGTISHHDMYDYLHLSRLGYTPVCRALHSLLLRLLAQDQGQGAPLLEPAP
# PAFAH1B2 FP inh = PAFAH1B2 (human) inhibition; AID 492953; 1.2% of 340,000 active; recombinant PAFAH1B2, FP-rhodamine activity probe, fluorescence polarization; inhibition, % at 3.39 µM;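 active means inhibition above the mean of all tested compounds plus 3 SD, cut at about 24% in these data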;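 further: 0% = enzyme with DMSO and 100% = wells lacking PAFAH1B2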
# Target sequence (P68402 whole entry, looked up): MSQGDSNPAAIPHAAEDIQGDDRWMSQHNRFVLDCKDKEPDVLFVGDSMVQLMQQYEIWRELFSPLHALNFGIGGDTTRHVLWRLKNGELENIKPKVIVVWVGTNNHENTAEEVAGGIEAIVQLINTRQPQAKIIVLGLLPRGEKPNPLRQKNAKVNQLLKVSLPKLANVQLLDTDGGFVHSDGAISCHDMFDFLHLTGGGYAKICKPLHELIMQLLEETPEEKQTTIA
# Fh CTSL1 inh = counter-screen for PFM18AAP inhibitors: inhibitors of F. hepatica cathepsin L1; recombinant F. hepatica cathepsin L1, Z-Leu-Arg-MCA fluorescence; inhibition, % at 5.96 µM; 0.49% of 300,000 active; AID 1906;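 active means inhibition above the mean of all tested compounds plus 3 SD, set per screening campaign, cut at about 17% in these data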;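 further: 0% = plate median of test compound wells and 100% = 1 µM Z-Phe-Ala-diazomethylketone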
# pPAFAH inh = inhibitors of human plasma PAF acetylhydrolase (pPAFAH). 1.5% of 330,000 active. inhibition, % at 3.39 µM. recombinant pPAFAH, FP-rhodamine probe fluorescence polarization;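 active means inhibition above the mean inhibition across the screen plus 3 SD, cut at about 25% in these data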;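 further: inhibitors block binding of the rhodamine activity-based probe so polarization drops; 0% = enzyme with DMSO and 100% = wells lacking pPAFAH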
# * hit, by the source's call; . = not tested or not shown.
SMILES,PAFAH2 inh,PP5 inh,PAFAH1B3 FP inh,PAFAH1B2 FP inh,Fh CTSL1 inh,pPAFAH inh
CCN(CC)CCCN(Cc1cc2cc3c(cc2[nH]c1=O)OCO3)C(=S)NCCCOC,3,3,5,1,-1,3
Cc1ccc(SCC(=O)OCC(=O)NCc2ccco2)cc1,5,5,-4,22,.,21
CCCN(C(=O)C1CC(=O)N(c2ccccc2C(C)CC)C1)C1CCS(=O)(=O)C1 (configuration not stated),-3,-2,-1,2,.,2
O=C(Cc1ccc(Cl)cc1)Nc1ccc(S(=O)(=O)Nc2cnc3ccccc3n2)cc1,-1,4,6,20,2,31*
CC(=O)C1=C(C)NC(SCC(=O)c2ccc(Cl)cc2Cl)=C(C#N)C1c1ccco1 (configuration not stated),4,1,3,1,-1,28*
O=C(N1CCCCC1)N1CCN(C(c2ccccc2)c2ccccc2)CC1,10,3,-3,3,4,14
CC(C)(c1ccccc1)c1ccc(OCCN2CCOCC2)cc1,3,0,4,17,1,27*
Cc1ccc(S(=O)(=O)N2C[C@@H]3[C@H]4CC[C@H](C4)[C@@H]3[C@@H](C)[C@@H]2c2ccn([Si](C(C)C)(C(C)C)C(C)C)c2)cc1,0,.,9,4,.,3
COc1ccc(NC(=O)C(C)N2C(=O)C3CC=C(Cl)CC3C2=O)cc1 (configuration not stated),-4,.,10,2,.,.
CC1(OC(=O)C2CCCC2)C(=O)C=C2C=C3CCCN3C=C2C1=O (configuration not stated),.,2,.,.,-1,15
CCSCC1COC(c2cccn2Cc2ccc(C)cc2)=N1 (configuration not stated),0,0,0,2,1,0
CC(C)CCc1noc(CN2CCN(c3ccc(Cl)cn3)CC2)n1,-9,4,7,-2,2,5
COc1ccc([C@@H]2CC=C(C(=O)O)[C@H](c3ccc(F)cc3)N2S(=O)(=O)c2ccccc2C)cc1,1,0,1,25*,-2,3
COCCNC(=O)C(c1ccc(F)cc1)N(Cc1cccs1)C(=O)CCC(=O)Nc1ccccn1 (configuration not stated),1,3,0,15,-7,1
Nc1ccc(O)cc1C(=O)OCC(=O)C12CC3CC(CC(C3)C1)C2,86*,3,-6,16,2,29*
Cc1ccc(C)c(CSc2nnc(C)c(=O)[nH]2)c1,-4,1,6,6,-4,0
N#Cc1c(-c2ccccc2)nc(SCC(=O)N(c2ccccc2)c2ccccc2)[nH]c1=O,-4,3,8,39*,1,0
Cc1cc(=O)oc2cc(NC(=S)NNC(=O)c3c(Cl)cnn3C)ccc12,3,1,9,3,3,10
CO[C@H]1C=CO[C@@]2(C)Oc3c(C)c(O)c4c(O)c(c(C=NN5CCN(C)CC5)c(O)c4c3C2=O)NC(=O)C(C)=CC=C[C@H](C)[C@H](O)[C@@H](C)[C@@H](O)[C@@H](C)[C@H](OC(C)=O)[C@@H]1C,10,3,19,3,12,31*
COc1ccc(CCCN2CCC(CN3CCNC(=O)C3=O)CC2)cc1OC,4,.,1,1,.,.
Cc1nc(NC(=O)COC(=O)C(NC(=O)c2ccco2)C(C)C)c(Cl)cc1Cl (configuration not stated),1,2,-6,-2,-29,7
CCc1ccc(C(=O)N/N=C/c2cccc3ccccc23)nc1,16,5,3,2,-1,10
O=C(Nc1cccc(S(=O)(=O)N2CCOCC2)c1)C1COc2ccccc2O1 (configuration not stated),6,.,9,3,.,.
Cc1cc2c(cc1C)C(=O)C(Br)=C(N)C2=O,9,.,23,8,.,.
COc1ccc(CCNC(=O)c2cccc(S(=O)(=O)N3CCc4ccccc4C3)c2)cc1,-5,3,-5,14,.,5
SMILES,PAFAH2 inh,PP5 inh,PAFAH1B3 FP inh,PAFAH1B2 FP inh,Fh CTSL1 inh,pPAFAH inh
CC(C)C[C@H](N)c1nnc(SCC(=O)Nc2ccc(Br)cc2)o1,6,1,-1,-3,91*,-5
C=CC[C@@H](CC(=O)N(CCO)Cc1ccccc1)C(=O)N[C@H](C)COC(=O)[C@@H](CC=C)Cc1ccc(F)cc1,13,.,7,11,.,3
COc1ccc(S(=O)(=O)/N=C2\C=C(Nc3ccc(O)cc3)C(=O)c3ccccc32)cc1,43*,7,70*,25*,92*,26*
O=C(COc1ccc(Cl)cc1)NNC(=O)C(=O)N1CCCCC1,1,3,0,31*,2,5
O=C(O)C1CCC(N2C(=O)c3c(Cl)c(Cl)c(Cl)c(Cl)c3C2=O)CC1 (configuration not stated),.,1,.,.,-1,-1
COc1cc(C(=O)O/N=C2\C=CC(=O)C=C2C)cc(OC)c1OC,1,-1,8,-8,2,7
CC(C)N1CCN(Cc2nc(-c3ccccc3)cs2)CC1CCO (configuration not stated),-6,3,0,1,20*,-1
CC(C)(C)OC(=O)N[C@@H](COCc1ccccc1)C(=O)N[C@@H](CO)[C@H](O)[C@@H]1C[C@@H]1C(=O)NC1CC1,3,-2,-7,-2,-3,-2
COc1ccc(CCNC(=O)c2ccc(CSc3ccccc3)o2)cc1,-4,-1,0,16,-1,25*
Cc1ccc(/C=N/NC(=O)NC2CCCCC2)o1,-1,0,3,0,10,0
O=C(COC(=O)c1cccc(S(=O)(=O)N2CCN(c3ccccc3)CC2)c1)NCc1ccco1,15,2,9,5,1,26*
Cc1c(CN(C)C(=O)/C=C/c2ccc([N+](=O)[O-])cc2)cnn1C,8,1,1,-1,1,-1
CC/C(=N/NC(=O)c1ccc2c(c1)OCO2)c1ccccc1O,13,-2,5,7,-1,2
COc1ccc(C(NC(=O)/C=C/c2ccco2)c2ccc(OC)cc2)cc1,4,-2,0,0,3,27*
CCOC(=O)c1sc(NC(=O)Nc2ccc(Cl)cc2)cc1C,2,5,20,8,-2,26*
COc1ccc(NC(=O)C2C3CCC(O3)C2C(=O)O)c(C)c1 (configuration not stated),1,65*,1,3,2,3
CCOCCSc1nc2c(c(-c3cccs3)c1C#N)CC/C2=C/c1cccs1,1,-2,4,2,6,27*
O=C1C(=O)N2C(=C1C(=O)N1CCCCCC1)c1ccccc1CC21CCCC1,3,-1,6,57*,3,0
Cc1ccc(NC(=S)NNc2ccc([N+](=O)[O-])cc2S(=O)(=O)Nc2ccccc2C(=O)O)cc1C,38*,10,18,25*,4,29*
C#CCOCCOCCOCCNc1nc(N2CCN(C(=O)[C@H]([C@@H](C)CC)n3cc([C@@H](N)CC(C)C)nn3)CC2)nc(N2CCN(C(=O)[C@H]([C@@H](C)CC)n3cc([C@@H](N)CC(C)C)nn3)CC2)n1,14,-6,-2,0,25*,2
O=C(CCc1ccccc1)NCCSc1ccccc1,-1,5,7,5,0,0
